Rows were chosen to be rich in hits. Some 19% of all compounds tested hit in one or more screens of this group.
DT40 TDP1 CPT: qHTS for Inhibitors of human tyrosyl-DNA phosphodiesterase 1 (TDP1): qHTS in cells in presence of CPT; chicken DT40 Tdp1-/-;hTDP1 cells + 20 nM CPT, ATP luminescence, 48 h; Potency, µM (highest dose often 46.2 µM), inactives show top-dose activity change, negative = growth inhibition, hits mostly inhibitors; 420,000 tested, 12% active; AID 686979, 2013; also: potency is read from the fitted curve at half-maximal effect; % is scaled to controls: 0 for no effect and ±100 for the full control effect; nearly all actives have a fitted effect of over 55% in size
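Chicken DT40 Tdp1-/- cells stably complemented with human TDP1 were seeded at 400 cells/well in medium containing 20 nM camptothecin, exposed to pin-transferred compounds, and grown at 37 °C for at least 48 hr. Viability was read as ATP luminescence.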
IL1B secr inh: qHTS for Inhibitors of Inflammasome Signaling: IL-1-beta AlphaLISA Primary Screen; THP-1 LPS/ATP IL-1B secretion, AlphaLISA, 16 h; active compounds read low; 360,000 tested, 4.7% active; activity change, % at 57.5 µM; in the data active = activity change below about -50%; inconclusive = mostly about -30% to -49%; also: % is scaled to controls: 0 for no effect and ±100 for the full control effect
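Secreted IL-1B measured by AlphaLISA bead assay after 16 h compound exposure of THP-1 cells; compounds (final up to 57.5 uM) added 1 h before LPS (250 ng/mL) and ATP (1.25 mM) stimulation; lower signal means less secretion.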
MCF10A rerep: A quantitative high throughput screen for small molecules that induce DNA re-replication in MCF 10a normal breast cells | MCF 10A DNA re-replication, Hoechst nuclear intensity, 48 h | Potency, µM (highest dose often 46.1 µM), without a hit: at the highest dose activity, positive = re-replication, actives largely listed as activators | 350,000 tested, 2.9% active; also: potency is read from the fitted curve at half-maximal effect; % of control where 0% means no effect; nearly all actives have a fitted effect of over 50% in size
TDP1 cell noCPT: qHTS for Inhibitors of human tyrosyl-DNA phosphodiesterase 1 (TDP1): qHTS in cells in absence of CPT. DT40 Tdp1-/- hTDP1 cells, no CPT, ATP luminescence, 48 h. Potency, µM (titrated, usually from 46.2 µM), inactives show top-dose activity change, negative = growth inhibition, hits mostly inhibitors. 420,000 tested, 15% active; also: potency is read from the fitted curve at half-maximal effect; % is scaled to controls: 0 for no effect and ±100 for the full control effect; nearly all actives have a fitted effect of over 55% in size
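No-CPT arm: Tdp1-/-;hTDP1 DT40 cells (400/well) plus compounds, incubated ≥48 hr at 37 °C. Readout CellTiter-Glo luminescence.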
Chronic BCR inh: qHTS Assay to Find Inhibitors of Chronic Active B-Cell Receptor Signaling. Potency, µM (doses to about 46.1 µM), for the others: top-dose activity change, negative = inhibition, most hits filed as inhibitors. 340,000 tested, 0.05% active. ABC-DLBCL IkBa-CBG/CBR reporter, luminescence ratio, 4 h; active = well fitted inhibition curve with a large enough effect in the signal ratio, with a control signal flat, not every such curve was filed as active; inconclusive = small, poorly fitted or top-dose-only effect, or effect the other way, or a change in a side signal; the % refers to the signal ratio;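 also: potency is read from the fitted curve at half-maximal effect; plate controls were basal doxycycline-induced cells for no effect and cells given 10 µM MG132 for full effect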
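TMD8 human ABC-DLBCL cells with doxycycline-inducible IκBα–green luciferase fusion and unfused red luciferase, in 0.5% FBS medium; compounds up to 46 uM, 4 h at 37C. Green/red luminescence ratio, filter-overlap corrected, fitted to concentration-response curves.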
SW480 rereplic: A quantitative high throughput screen for small molecules that induce DNA re-replication in SW480 colon adenocarcinoma cells; SW480 DNA re-replication, Hoechst DNA content imaging, 48 h; Potency, µM (titrated, usually from 46.1 µM), for inactives: at the top dose re-replication activation, hits mostly activators; 340,000 tested, 1.8% active; also: potency is read from the fitted curve at half-maximal effect; % of control where 0% means no effect; nearly all actives have a fitted effect of over 55% in size
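Cells (250 per well) received 23 nL compound or DMSO by pin tool and were kept 48 hr at 37 C, 5% CO2. Nuclei were then stained with Hoechst for 40 min and scanned for DNA content.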
The depositor's hits bear a star; [ ] = another dose, or the depositor's remark. Unless noted, calls follow the shape of the dose curve; as a rule, active = well fitted curve in the direction sought with a large enough effect; inconclusive = small, poorly fitted or top-dose-only effect, or another doubt; inactive = no such curve, though single readings can be large; an effect the other way counts as inactive or inconclusive.

For COc1ccc(C(=O)Nc2nc3c(s2)CCCC3)cc1Cl the results were DT40 TDP1 CPT inconclusive and TDP1 cell noCPT 15µM*.
CN(C)C(=S)N=c1ssc(=S)n1Cc1cccnc1 was read as DT40 TDP1 CPT 1.8µM*, IL1B secr inh 10, MCF10A rerep 12µM*, TDP1 cell noCPT 2.6µM* and SW480 rereplic 18µM*.
`Cc1ccc(-n2nc3c(N4CCC(C(=O)NCCC(C)C)CC4)nnc(C)c3c2C)cc1` gave DT40 TDP1 CPT 16µM* and TDP1 cell noCPT inconclusive.
For C=CCc1ccc(OCCCNCc2ccccc2)c(OC)c1 the results were DT40 TDP1 CPT inconclusive, IL1B secr inh inconclusive, MCF10A rerep -2%, TDP1 cell noCPT inconclusive, Chronic BCR inh -4% and SW480 rereplic 8%.
CCCn1cc(S(=O)(=O)c2cc(C)ccc2C)c(=O)c2cc(F)c(N3CCCCCC3)cc21 was read as DT40 TDP1 CPT inconclusive and TDP1 cell noCPT -84%.
For COc1ccc(CN(C(=O)c2ccc(C)cc2)C2CCS(=O)(=O)C2)cc1 (configuration not stated) the results were DT40 TDP1 CPT -3%, IL1B secr inh 4, MCF10A rerep 4%, TDP1 cell noCPT 12%, Chronic BCR inh 2% and SW480 rereplic -11%.
CC(C)C[C@H]1CN(CCCC[C@H]2CNC(=O)C(=O)N2CC2CCCCC2)C(=O)C(=O)N1CC1CCCCC1 was read as DT40 TDP1 CPT inconclusive, IL1B secr inh -20 and TDP1 cell noCPT inconclusive.
For CS(=O)(=O)c1ccc(C(=O)OCC(=O)N2CCc3ccccc32)cc1[N+](=O)[O-] the results were DT40 TDP1 CPT 3.5µM* and TDP1 cell noCPT 4µM*.
For COc1cccc(NS(=O)(=O)c2cc(-c3cnc(C4CC4)o3)ccc2C)c1 the results were DT40 TDP1 CPT 0.92µM* and TDP1 cell noCPT 0.58µM*.
Cc1nc2c(OCc3ccc(C(F)(F)F)cc3)cccn2c1N(C)Cc1cccs1 was read as DT40 TDP1 CPT inconclusive, IL1B secr inh -84* and TDP1 cell noCPT inconclusive.
Screening Cc1ccc(NC(=O)c2c(Cl)nc3ccccn23)cc1 returned DT40 TDP1 CPT 13%, IL1B secr inh 31, MCF10A rerep -2%, TDP1 cell noCPT -12%, Chronic BCR inh 11% and SW480 rereplic 2%.
For COc1ccc(F)cc1C1=CC(=O)C[C@H](c2ccc3c(c2)OCO3)C1 the results were DT40 TDP1 CPT 9.2µM*, IL1B secr inh 19, MCF10A rerep inconclusive, TDP1 cell noCPT 13µM*, Chronic BCR inh 1% and SW480 rereplic inconclusive.
For O=C(CCc1ccccc1)NC1CC(=O)N(c2ccccc2)C1 (configuration not stated) the results were DT40 TDP1 CPT -16%, TDP1 cell noCPT 23% and Chronic BCR inh 13%.
`O=C(c1ccncc1)N1CCC2(CCC(CNC(=O)C3(N4CCOCC4)CCCCC3)O2)CC1` (configuration not stated) gave DT40 TDP1 CPT 5%[9.04 µM] and TDP1 cell noCPT -5%.
Cc1ccccc1C(=O)NCCCNC(=O)c1ccccc1C was read as DT40 TDP1 CPT -2%, IL1B secr inh -15, MCF10A rerep inconclusive, TDP1 cell noCPT -4% and SW480 rereplic -2%.
For COCCn1cnc2c(c1=O)c1nc3ccccc3nc1n2/N=C/c1ccco1 the results were DT40 TDP1 CPT inconclusive, IL1B secr inh -11, MCF10A rerep 0%, TDP1 cell noCPT inconclusive, Chronic BCR inh inconclusive and SW480 rereplic -29%.
Screening O=C1NCCCc2c1oc1ccc(O)cc21 returned DT40 TDP1 CPT inconclusive, IL1B secr inh 13, MCF10A rerep 23%, TDP1 cell noCPT inconclusive, Chronic BCR inh inconclusive and SW480 rereplic inconclusive.
Screening O=C(NCCCN1CCCCC1)c1ccc2c(c1)NC(=O)c1ccccc1S2 returned DT40 TDP1 CPT -25%, IL1B secr inh -17, MCF10A rerep 21%, TDP1 cell noCPT inconclusive, Chronic BCR inh 6% and SW480 rereplic -6%.
O=C(OCc1ccccc1)N1CCN(C(c2ccnc3ccccc23)c2nnnn2-c2ccc3c(c2)OCCO3)CC1 (configuration not stated) was read as DT40 TDP1 CPT 23µM*, IL1B secr inh inconclusive and TDP1 cell noCPT 8.2µM*.
`CCC(C)NC(=O)C1CCCN(S(=O)(=O)c2ccc3c(c2)CC(C)N3C(C)=O)C1` (configuration not stated) gave DT40 TDP1 CPT inconclusive, IL1B secr inh 29, MCF10A rerep 3%, TDP1 cell noCPT inconclusive, Chronic BCR inh -1% and SW480 rereplic -12%.
`COC(=O)CCNC(=O)CCc1ccc(S(=O)(=O)N2CCCCCC2)cc1` gave DT40 TDP1 CPT -18%, IL1B secr inh 21, MCF10A rerep inconclusive, TDP1 cell noCPT -3%, Chronic BCR inh 4% and SW480 rereplic -24%.
Screening CCOc1ccc(Cl)cc1-c1cc(C(=O)Nc2ccc(F)cc2)[nH]n1 returned DT40 TDP1 CPT inconclusive, IL1B secr inh -21 and TDP1 cell noCPT 16µM*.
